Source: ChEMBL document CHEMBL3988442, “University of Dundee, Small-Polar-MMV Screening Library” (2021)

molecular target: T1, Tyrosyl-tRNA synthetase, putative (Trypanosoma cruzi (strain CL Brener)) (UniProt Q4DSP6); test: Trypanosoma cruzi tyrosyl tRNA synthetase (TcYRS) SOP; type: functional; set-up: scale not given: direction of the effect not stated beside the values; conditions: 30 µM
T1 sequence (whole entry): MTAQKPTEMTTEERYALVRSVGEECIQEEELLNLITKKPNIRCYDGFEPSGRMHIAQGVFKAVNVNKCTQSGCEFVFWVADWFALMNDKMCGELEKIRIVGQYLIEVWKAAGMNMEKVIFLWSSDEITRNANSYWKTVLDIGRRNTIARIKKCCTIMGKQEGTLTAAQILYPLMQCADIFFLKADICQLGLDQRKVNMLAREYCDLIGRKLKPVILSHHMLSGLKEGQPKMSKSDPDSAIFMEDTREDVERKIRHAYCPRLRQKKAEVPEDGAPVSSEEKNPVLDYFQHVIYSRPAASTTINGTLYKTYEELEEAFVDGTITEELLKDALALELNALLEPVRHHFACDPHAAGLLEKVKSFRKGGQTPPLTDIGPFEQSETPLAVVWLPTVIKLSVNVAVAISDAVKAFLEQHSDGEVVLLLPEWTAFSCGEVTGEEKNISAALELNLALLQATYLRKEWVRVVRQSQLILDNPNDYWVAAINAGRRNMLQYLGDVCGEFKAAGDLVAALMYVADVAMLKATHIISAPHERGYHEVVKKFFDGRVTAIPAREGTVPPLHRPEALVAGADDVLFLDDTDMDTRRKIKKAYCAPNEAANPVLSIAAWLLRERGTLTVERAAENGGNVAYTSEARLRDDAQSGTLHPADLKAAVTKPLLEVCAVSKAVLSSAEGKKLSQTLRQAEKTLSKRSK

Structure (SMILES) | Percent Effect [%]
Cc1csc(N2CCCN(C(=O)c3c(C)oc(C)c3C)CC2)n1 | 17.9
CCc1nnc(CN2CCCC(c3cc(C(F)(F)F)[nH]n3)C2)o1 (centres undefined) | -2.56
Cc1cnn(CC2CCCCN2C(=O)c2cc(Cl)c[nH]2)c1 (centres undefined) | 23.5
COC(=O)C1CCN(C(=O)c2ccc(C)c(NS(C)(=O)=O)c2)CC1 | 2.44
c1cc(-c2noc(CN3CCn4c(nnc4C4CC4)C3)n2)co1 | 10.8
CN(CC(=O)Nc1ccc(Br)cn1)C(=O)Cc1ccc(O)cc1 | -82
CCc1ncc2c(n1)CN(CC(=O)Nc1nnc(C)s1)CC2 | 10.3
COCCN1CCN(Cc2ccc(F)c(C)c2)[C@H]2CS(=O)(=O)C[C@H]21 | 17.1
CNC(=O)N1C[C@H]2C[C@H](C(=O)Nc3ccccc3)[C@@H](C1)O2 | 10.3
Cc1cccc(CN2C(=O)CCC23CCN(c2ncc(F)cn2)CC3)n1 | 15
N#Cc1cccc(S(=O)(=O)NC(=O)COc2ccc3c(c2)CCC3)c1 | 20.5
O=C(Cn1cc(-c2ccccc2)ncc1=O)Nc1ccncc1 | 17.1
O=C(N1CCCC1)N1CCC2(CCCN(CCOc3ccccc3)C2)C1 (centres undefined) | 2.5
CNc1cncc(C2CCCN2Cc2c[nH]cn2)n1 (centres undefined) | 15
CO[C@@H]1CCN(C(=O)c2ccccn2)[C@H]1Cc1ccccc1 | 10
CC1(C)OCC(CNC(=O)c2cnn(-c3cc(Cl)ccc3Cl)c2N)O1 (centres undefined) | 7.5
CN(C)c1ccc(NC(=O)NCc2ccccn2)cn1 | 18.8
Cc1cnn(CC2CCCN2CC(=O)Nc2cc(C(C)(C)C)no2)c1 (centres undefined) | 28.2
Cn1cc(C(=O)N2CCC(Cc3nccs3)CC2)cn1 | 0
